# Experimental data published in PubChem BioAssay (Tox21).
# Results filed as inconclusive are left out. Values without a mark were called inactive. Active and inactive are the calls of the source. Calls come from the whole dose curve; as a rule, active = well fitted activation curve with a large enough effect in the repeat runs; inconclusive = weak or mixed curves; inactive = no such curve, though single readings can be large or run the other way. Positions of bridges follow the written chain, without caps; N, C: chain ends. Non-standard residues stand in square brackets, D forms with d. Residues, ends and D or L forms follow the SMILES beside them. *: point of attachment. Dab(CH2SO3H) = N[C@@H](CCNCS(=O)(=O)O)C(=O)O; X3 = CC[C@@H](C)CCCCC(=O)*; Dab = NCC[C@H](N)C(=O)O
# Molecular target: Nuclear receptor subfamily 1 group I member 2 (Rattus norvegicus) (UniProt Q9R1A7)
# Experiment: Rat pregnane X receptor (rPXR) activation by small molecules, qHTS assay (AID 1346983); note: nearly all actives have a fitted effect of over 20% in size
# Details: rPXR luciferase reporter cells, One-Glo luminescence, 24 h; max activation: active compounds read high
# How it was run: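 Cell-based rPXR activation assay: rPXR cells, 2,000 per well, rested 5hr at 37 C, then exposed to compounds in DMSO for 24 hr at 37 C. Luciferase activity read by One-Glo luminescence after 30 min at room temperature.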
# % is set by controls: 0 for no effect and ±100 for the full control effect; potency is the fitted concentration of half-maximal effect.
# Sequence of Nuclear receptor subfamily 1 group I member 2 (Rattus norvegicus) (Q9R1A7 whole entry, looked up): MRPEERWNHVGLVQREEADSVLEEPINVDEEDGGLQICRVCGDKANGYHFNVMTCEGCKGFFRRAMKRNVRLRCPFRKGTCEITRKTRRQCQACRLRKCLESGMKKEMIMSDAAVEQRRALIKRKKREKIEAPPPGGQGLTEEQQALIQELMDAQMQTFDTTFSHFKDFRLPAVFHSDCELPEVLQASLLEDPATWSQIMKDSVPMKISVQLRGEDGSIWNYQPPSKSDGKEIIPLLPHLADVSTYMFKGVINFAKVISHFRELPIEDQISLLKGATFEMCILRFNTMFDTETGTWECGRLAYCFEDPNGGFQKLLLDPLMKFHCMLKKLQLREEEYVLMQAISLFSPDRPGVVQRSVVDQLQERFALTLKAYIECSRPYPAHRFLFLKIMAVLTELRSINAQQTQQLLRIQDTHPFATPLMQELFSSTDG
SMILES,max activation [%],Potency
FC(F)(F)C(F)(F)C(F)(F)C(F)(F)C(F)(F)F,-2.03,–
CC12CCC(C1)C(C)(C)C2=O (configuration not stated),-2.76,–
C=C1[C@H](CO)[C@@H](O)C[C@@H]1n1cnc2c(=O)[nH]c(N)nc21,-2.99,–
OCCCNc1ccccc1,-0.22,–
CN(C)CCOc1ccc(/C(=C(/CCCl)c2ccccc2)c2ccccc2)cc1,-3.02,–
CC(C)[N+]1(C)[C@@H]2CC[C@H]1CC(OC(=O)C(CO)c1ccccc1)C2 (some centres not stated),-2.6,–
CC[C@@H](C)CCCCC(=O)N[C@@H](CCNCS(=O)(=O)O)C(=O)N[C@H](C(=O)N[C@@H](CCNCS(=O)(=O)O)C(=O)N[C@H]1CCNC(=O)[C@H]([C@@H](C)O)NC(=O)[C@H](CCNCS(=O)(=O)O)NC(=O)[C@H](CCNCS(=O)(=O)O)NC(=O)[C@H](CC(C)C)NC(=O)[C@@H](CC(C)C)NC(=O)[C@H](CCNCS(=O)(=O)O)NC1=O)[C@@H](C)O (X3-[Dab(CH2SO3H)]T[Dab(CH2SO3H)][Dab][Dab(CH2SO3H)][dL]L[Dab(CH2SO3H)][Dab(CH2SO3H)]T; lactam 4-C),-6.38,–
CC(C)OC(=O)Nc1ccc2nc(-c3cscn3)[nH]c2c1,–,8.91 µM (active)
CC1CCCC(C)N1NC(=O)c1ccc(Cl)c(S(N)(=O)=O)c1 (configuration not stated),-4.09,–
CC(=O)OCC(=O)[C@@]1(O)CC[C@H]2[C@@H]3CCC4=CC(=O)CC[C@]4(C)C3=CC[C@@]21C,-1.67,–
O=C(O)c1cc(O)c2c(c1)[C@H]([C@H]1c3cc(C(=O)O)cc(O)c3C(=O)c3c(O[C@@H]4O[C@H](CO)[C@@H](O)[C@H](O)[C@H]4O)cccc31)c1cccc(O[C@@H]3O[C@H](CO)[C@@H](O)[C@H](O)[C@H]3O)c1C2=O,-0.0362,–
CC(C)(Oc1ccc(C2CCCc3ccccc32)cc1)C(=O)O (configuration not stated),-3.77,–
O=C(O)[C@H]1CN(C/C=C/P(=O)(O)O)CCN1,-2.14,–
C/C=C/C1=C(C(=O)O)N2C(=O)[C@@H](NC(=O)[C@H](N)c3ccc(O)cc3)[C@H]2SC1,-4.1,–
COc1ccc(/C=C/C(=O)O)cc1,1.47,–
CN1CCN(CCCN2c3ccccc3Sc3ccc(C(F)(F)F)cc32)CC1,-11.2,–
O=C(O)Cc1nn(Cc2ccc(Br)cc2F)c(=O)c2ccccc12,0.657,–
